Hits are enriched below; roughly 3.8% of the tested compounds scored in any of these assays.
KLK7 zymogen act: proKLK7 (human) activation, primary screen. 0.9% of 370,000 active. activation, % at 7 µM. purified proKLK7, EDANS-DABCYL substrate fluorescence; 100% is mature enzyme control, 0% vehicle. P49862;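 active = activation above the mean of all tested compounds plus 3 SD, computed per campaign excluding outliers beyond control limits, cut at about 13% in these data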
FGF22 binding: FGF22 (human) thermal shift binding | 1.5% of 340,000 active | recombinant FGF22 thermal shift, SYPRO orange fluorescence; percent of sucrose octasulfate shift, DMSO zero | AID 651658 | activity (Tm shift, normalised), % at 9.99 µM;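 active = mean Tm shift, scaled 0 neutral to 100 positive control, at about 1.3% or above, every replicate too, limit read from the data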
Ecoli rRNA inh: selective bacterial rRNA inhibition in E. coli | E. coli WT GFP vs humanized-ribosome RFP mutants, fluorescence, 24 h; active compounds read low; DMSO median 0, no signal -100 | GFP signal change (wild-type ribosome), % (concentration not given with the values) | 1.6% of 350,000 active | AID 720706;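 active = significant combined selectivity score with lowered wild-type GFP, culture density cut under 30%, mutant RFP and density less affected; inactive = any of these conditions unmet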
ADAM10 inh: inhibitors of human ADAM10; 0.62% of 370,000 active; inhibition, % at 7 µM; AID 720582; O14672; recombinant ADAM10, EDANS/DABCYL FRET peptide cleavage, 3 h;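 active = inhibition above a per-campaign cutoff equal to the mean of compounds falling between control-based bounds plus 3 SD, cut at about 20% in these data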;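 also: 0% = DMSO wells while the 100% control is not disclosed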
Target sequence (O14672 214-748 limits assumed): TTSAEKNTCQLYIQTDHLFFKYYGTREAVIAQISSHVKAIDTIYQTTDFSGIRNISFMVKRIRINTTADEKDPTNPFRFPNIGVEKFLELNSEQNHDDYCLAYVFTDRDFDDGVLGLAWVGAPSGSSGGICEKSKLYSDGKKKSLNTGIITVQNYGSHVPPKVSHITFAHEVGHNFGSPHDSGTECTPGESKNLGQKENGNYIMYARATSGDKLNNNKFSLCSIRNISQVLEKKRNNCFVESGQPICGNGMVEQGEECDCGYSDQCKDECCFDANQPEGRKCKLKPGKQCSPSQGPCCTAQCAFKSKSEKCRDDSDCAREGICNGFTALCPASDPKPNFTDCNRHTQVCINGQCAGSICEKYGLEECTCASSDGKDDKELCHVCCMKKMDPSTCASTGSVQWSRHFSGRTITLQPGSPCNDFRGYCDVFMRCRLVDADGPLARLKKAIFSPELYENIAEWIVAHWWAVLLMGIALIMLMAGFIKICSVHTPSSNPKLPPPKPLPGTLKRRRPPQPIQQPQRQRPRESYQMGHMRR
ADAM17 inh: ADAM17 inhibition, QFRET primary screen. recombinant ADAM17, EDANS/DABCYL FRET peptide cleavage. inhibition, % at 6.95 µM. 0.83% of 370,000 active;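 active = inhibition above the mean of compounds lying between control limits plus 3 SD, set per campaign, cut at about 8.5% in these data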;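 also: 0% = DMSO-only wells as the low control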
* hit, by the source's call; i = inactive; x = not tested or not shown.

SMILES	KLK7 zymogen act	FGF22 binding	Ecoli rRNA inh	ADAM10 inh	ADAM17 inh
O=C(Nc1cccc(S(=O)(=O)N2CCOCC2)c1)c1ccco1	-0.1	x	x	-7.7	-3.7
COc1ccc(/C=C/CN2CCN(CC(C)C)C(CCO)C2)cc1 (stereo unspecified)	0.4	44.0*	14.5	-6.4	0.5
CCS(=O)(=O)Nc1ccc2c(c1)C(=O)N(C)[C@@H]1CC[C@@H](CC(=O)Nc3ccccc3)O[C@H]1CO2	x	0.1	0.8	x	x
O=C(CC(=O)c1ccccn1)c1ccccc1	-0.1	0.0	-39.8	-15.4	-1.4
CCN(C[C@H]1N[C@@](Cc2ccccc2)(C(=O)OC)[C@H]2C(=O)N(C)C(=O)[C@@H]12)C(=O)c1ccc(F)cc1	0.2	43.4*	1.6	2.3	-1.2
COc1cc(/C=N/NC(=O)c2cccc([N+](=O)[O-])c2)ccc1OC(=O)c1ccco1	0.2	42.9*	6.9	1.8	-1.3
CC(C)CNC(=O)c1cc([N+](=O)[O-])ccc1N1CCCCC1	0.7	43.2*	-12.9	1.2	0.9
Cc1ccccc1CN1CCc2c(OCC(=O)N3CCCCC3)cccc2C1=O	-0.8	-0.7	-25.3*	-3.1	-3.5
COc1cc(NC(=S)N2CCCC(CO)C2)c(OC)cc1Cl (stereo unspecified)	-0.9	44.5*	12.6	5.0	-1.1
CC(=O)c1cccc(NC(=O)c2ccc(N(C)S(=O)(=O)c3ccc(C)cc3)cc2)c1	-0.7	-0.2	-24.5*	13.5	3.6
O=C(NCc1ccc(S(=O)(=O)Nc2ccccc2Cl)s1)c1ccccc1	-0.1	-0.1	-31.9*	3.3	-3.9
Cc1cccc(OC(C)C(=O)OCC(=O)N2CCN(c3ccccc3)CC2)c1 (stereo unspecified)	0.0	43.6*	x	-4.5	-2.7
COc1cccc(NC(=O)c2cccc(NC(=O)c3ccco3)c2)c1	0.4	43.2*	-13.9	6.2	1.2
C[C@H]1CN([C@@H](C)CO)C(=O)CCCn2cc(nn2)CO[C@H]1CN(C)Cc1ccc(C(F)(F)F)cc1	x	-0.4	-2.2	x	x
CC(=O)N1CCCN(Cc2cn(-c3ccc(C)cc3)nc2-c2ccc(F)cc2)CC1	0.7	43.0*	-54.2	-2.2	-1.5
Cn1nc(C(=O)Nc2ccc(S(=O)(=O)N3CCCCC3)cc2)c2ccccc2c1=O	-5.3	0.4	-21.4*	-1.9	-0.6
CC(CCC(=O)O)C1CCC2C3CCC4C[C@H](O)CCC4(C)C3CC(=O)C12C (stereo partly specified)	0.0	-0.2	-3.7	-0.1	-0.8
Cc1ccc(S(=O)(=O)Nc2ccccc2O)cc1	0.0	-0.9	-7.9	-12.1	-1.8
c1ccc(-c2nc3c4ccccc4ccn3c2CN2CCOCC2)cc1	0.9	0.0	-28.8*	-11.1	-6.7
COC(=O)c1ccc(COC(=O)c2ccc(CO)cc2)o1	0.0	44.0*	0.8	3.5	-1.0
NC(=O)CSc1nc2cc([N+](=O)[O-])ccc2n1-c1cccc(C(F)(F)F)c1	0.1	0.0	-22.1*	0.2	4.4
C[C@H]1CCCCO[C@H](CN(C)S(=O)(=O)c2ccc(F)cc2)[C@@H](C)CN([C@@H](C)CO)C(=O)c2cc(NC(=O)Nc3ccccc3)ccc2O1	x	0.0	1.6	x	x
COc1ccc(-c2noc(CCC(=O)N3CCN(c4cccc(OC)c4)CC3)n2)cc1	0.8	-0.5	-31.6*	-15.7	-0.7
COC(=O)c1cc(NC(=O)/C=C/c2ccccc2)ccc1O	-0.2	43.1*	-36.1	1.4	3.0
COc1cccc(CNC(=S)Nc2ccc3c(c2)c(=O)n(C)n3Cc2ccc(F)cc2)c1	-12.2	-0.2	-2.9	i	-440.0
SMILES	KLK7 zymogen act	FGF22 binding	Ecoli rRNA inh	ADAM10 inh	ADAM17 inh
CSc1nsc(NN)n1	-0.4	-0.4	-32.9*	-4.2	-1.9
O=c1c2ccc([N+](=O)[O-])cc2ncn1CCOc1cccc(Br)c1	-0.1	43.0*	17.2	-3.3	-0.9
Cc1ccc(O)c(NC(=S)NC(=O)/C=C/c2ccco2)c1	-0.3	43.0*	-13.9	2.4	2.0
O=C(CSc1ccc(-c2cccnc2)nn1)N1CCCc2ccccc21	-1.0	0.1	-23.2*	1.8	-2.1
O=C(C[C@H]1CC[C@@H]2[C@H](COC[C@H](O)CN2C(=O)c2ccccc2)O1)NCCCN1CCOCC1	x	0.4	-0.8	x	x
COc1ccc(CCNS(=O)(=O)c2ccc3c(c2)NC(=O)C(C)S3)cc1OC (stereo unspecified)	0.7	0.0	-21.3	-4.8	-0.7
CCOC(=O)c1ccc(NC(=O)c2ccccc2)cc1	0.1	-0.2	24.0	0.0	-2.2
Cc1cc(C(=O)Nc2cccc3c2O[C@H](CN(C)C(=O)Nc2ccc(F)cc2)[C@H](C)CN([C@H](C)CO)C3=O)n(C)n1	x	-0.1	-0.6	x	x
CC(=O)Nc1cccc(NC(=O)CS(=O)(=O)c2cn(CC(=O)N3CCOCC3)c3ccccc23)c1	-1.0	42.9*	11.6	-2.8	-5.2
CC(C)(C)c1[nH]nc2c1C(c1ccco1)C(C#N)=C(N)O2 (stereo unspecified)	-1.5	43.9*	7.7	3.7	-0.5
O=C(COc1ccccc1Br)c1ccc(O)cc1O	-0.1	1.0	-42.4*	4.5	1.7
CSc1ccc(NC(=O)Nc2cccn(Cc3ccccc3)c2=O)cc1	-4.5	0.0	-29.5*	-4.7	-1.2
c1ccc(N=NC2=NN(c3ccccc3)CS2)cc1	0.6	0.0	-29.5*	-3.1	1.6
COc1cccc(C(=O)Nc2ccc3c(c2)OC[C@@H](C)N(CC2CC2)C[C@@H](C)[C@H](OC)CN(C)C3=O)c1	x	0.0	0.3	x	x
COC(=O)[C@]1(Cc2ccccc2)N[C@H](CN(C)C(=O)NC(C)C)[C@@H]2C(=O)N(C)C(=O)[C@@H]21	-0.3	43.8*	15.2	0.1	-2.9
COc1ccc(S(=O)(=O)N(C)C[C@H]2OCCCC[C@H](C)Oc3ccc(NS(C)(=O)=O)cc3C(=O)N([C@H](C)CO)C[C@@H]2C)cc1	x	-0.3	-4.9	x	x
CCN(C[C@H]1N[C@@](CC)(C(=O)OC)[C@H]2C(=O)N(C)C(=O)[C@@H]12)C(=O)Nc1ccc(C(F)(F)F)cc1	-0.3	0.2	-24.4*	-8.2	-4.7

Assay outcomes as filed in PubChem.
